Consider 54 compounds from ChEMBL document CHEMBL4513216, “Probing the Open Global Health Chemical Diversity Library for Multistage-Active Starting Points for Next-Generation Antimalarials” (ACS Infect Dis, 2020).

SMILES strings stand for the structures. Screen size: about 69,000 compounds; about 8,600 (12%) showed an effect of 50% or more. The sample as a whole holds a higher share of strong results than the screen did.

In this test the test system is Plasmodium berghei. Description: Screen against P. berghei liver stage (PbLuc), transformed with Luciferase, at 10uM. Conditions: tested at 10 uM. The format is functional, HepG2.
As for `CC(C)NC(=O)CCN1CCCC1c1cccc2c1OCCO2` (centres undefined), the INHIBITION is 35.4%.

`Cc1nc2ccc(S(=O)(=O)Nc3c(C)nn(CC(=O)O)c3C)cc2s1`: the INHIBITION was determined as 34.7%.

Regarding `CC(C)c1nnc(NC(=O)CN2C(=O)c3ccccc3NC2C(C)C)s1` (centres undefined), the INHIBITION amounted to 19.4%.

In the case of `CO[C@H]1CCN(c2nnc(C)s2)C[C@@H]1Cc1cccc(C)c1`, the INHIBITION is listed as 24.9%.

Turning to `CC(C)c1nc2c(n1C)CCN(CC(=O)Nc1ccncc1)C2`, the INHIBITION stood at 11.6%.

Regarding `CC(C)c1noc(-c2ccc(NC(=O)NCC(O)C(C)C)cc2)n1` (centres undefined), the INHIBITION was -132%.

As for `COCCN1CCC(CN(C)c2nc3c(s2)c(C)nn3C)CC1`, the INHIBITION turned out to be 64.4%.

On to `O=S(=O)(c1cccc(F)c1)N1C[C@H]2CC[C@@H](C1)N(Cc1ccccc1)C2`, for which the INHIBITION is reported as 63.6%.

As to `COc1cc(NC(=O)c2ccc(CN3CC[C@H](O)C3)cc2)cc(OC)c1`, the INHIBITION turned out to be 67.6%.

As for `N#Cc1cc2cc(Cl)cnc2nc1O`, the INHIBITION is -26.3%.

For `CN(Cc1cc(C(C)(C)C)n[nH]1)C(=O)CCC(=O)NC1CCCC1`, the INHIBITION was determined as 32.1%.

Consider `CCCNS(=O)(=O)c1cnccc1N1CCN(C(C)C)CC1`, for which the INHIBITION was -15.5%.

For the compound `CCc1nc(C2CCCN2C(=O)c2cnc3n[nH]c(C)c3c2)no1` (centres undefined), the INHIBITION came out at 27%.

With `O=C(c1cnccn1)N1CC[C@H]2C[C@@H](c3ccncn3)O[C@@H]2C1`, the INHIBITION turned out to be 29.9%.

For the compound `CN(C)c1cc(C(=O)N2CCCN(c3cccnn3)CC2)ccn1`, the INHIBITION worked out at 38.7%.

As to `CC(C)c1nc(CN2CCCN(Cc3nccn3C)CC2)no1`, the INHIBITION is on record as -23.8%.

On to `COc1cccc(CN(Cc2ccco2)Cc2cnc(C)n2C)c1`, for which the INHIBITION stood at 65.7%.

For `Cn1c(SCC(O)COCc2ccccc2Cl)nnc1C1CC1` (centres undefined), the INHIBITION is 36.6%.

`Cc1ncsc1CN1C[C@H](C(=O)N2CCCO2)[C@@H]2CCO[C@@H]2C1`: the INHIBITION was found to be 25.1%.

Consider `Clc1cccc(Cl)c1CNCCOc1ccccn1`, for which the INHIBITION stood at 60%.

For `COc1coc(CN2CCCC3(CCC(=O)N(C4CC4)C3)C2)cc1=O` (centres undefined), the INHIBITION was determined as 53.6%.

Take `CCc1cc(C(=O)N[C@H]2CN(CCS(C)(=O)=O)C[C@@H]2C2CC2)[nH]n1`: the INHIBITION is recorded as 55%.

For `COCCN1Cc2nccn2CC(COCc2csc(C)n2)C1` (centres undefined), the INHIBITION was 29.5%.

As for `c1cncc(OCC2CN(Cc3ccsc3)Cc3nccn3C2)c1` (centres undefined), the INHIBITION is on record as 39.2%.

For `CN(C)S(=O)(=O)N1C[C@H]2CC[C@@H](C1)N(Cc1ccc3c(c1)OCCO3)C2`, the INHIBITION was 20.6%.

As to `Cn1cc(C(=O)Nc2cccc(F)c2)ccc1=O`, the INHIBITION was 42.6%.

In the case of `O=C(c1ccc(O)cc1)N1C[C@@H]2CCN(c3cccnc3)C[C@@H]2C1`, the INHIBITION is listed as 46.2%.

With `COCCO[C@H]1CCN(c2cc(OC)ncn2)[C@H]1Cc1cccnc1`, the INHIBITION is on record as 82.8%.

Turning to `COc1ccccc1CNC(=O)COc1c(C)n(C)ccc1=O`, the INHIBITION is reported as 53.6%.

For the compound `N[C@@H]1c2ccccc2C2(CCN(c3cnc4ccccc4n3)CC2)[C@H]1O`, the INHIBITION is on record as 44.9%.

For `Cc1noc(C)c1C(=O)NCCSCc1cccs1`, the INHIBITION came out at 29.5%.

As for `CNCCCNC1CCN(c2ccc(-n3ccnc3)cc2)CC1`, the INHIBITION turned out to be -7.2%.

Turning to `Cc1nc(C)n(CC2CCCN2CC(=O)Nc2ccncc2)n1` (centres undefined), the INHIBITION was found to be 25.4%.

Regarding `Cc1oc(C)c(C(=O)NCc2ccccc2CN(C)C)c1C`, the INHIBITION is recorded as 25.55%.

For the compound `CCn1nc2c(cc1=O)CN(CC(=O)Nc1nnc(C)s1)CC2`, the INHIBITION stood at -29.8%.

`O=C(NCc1nccs1)N1CCOC(c2ccccc2Cl)C1` (centres undefined): the INHIBITION was 19.9%.

`Cc1ccc(C(C(=O)NCc2n[nH]c(N)n2)N(C)C)cc1` (centres undefined): the INHIBITION came to 19.5%.

Take `c1cc(-c2cncc(C3CCNCC3)n2)n[nH]1`: the INHIBITION came to 35%.

Turning to `Cc1nn(C)c(C)c1CCNC(C)c1ccc(-n2ccnc2C)cc1` (centres undefined), the INHIBITION is recorded as 87.6%.

Turning to `O=C(Cc1ccccc1C(F)(F)F)N1CCC2(CC1)OCCCC2O` (centres undefined), the INHIBITION is listed as 13.2%.

On to `CCC(=O)N1CCN(C)C(=O)C(Cc2ccccc2-c2cccs2)C1` (centres undefined), for which the INHIBITION turned out to be 22%.

As to `Cc1ccc(S(=O)(=O)N2CCCC(c3n[nH]cc3C(=O)N(C)C)C2)cc1` (centres undefined), the INHIBITION is recorded as 11.8%.

`COCC[C@]1(O)CCN(C(=O)CCn2c(C)cccc2=O)C[C@H]1C`: the INHIBITION worked out at 1.94%.

Turning to `COc1c(C)cnc(CSc2nnc(C)s2)c1C`, the INHIBITION is reported as -40.3%.

For `Cn1cc(CN2CCCC(CCCc3ccccn3)(C(N)=O)C2)cn1` (centres undefined), the INHIBITION turned out to be 20.8%.

With `c1coc(-c2nnc(CN(Cc3cccs3)CC3CCCO3)o2)c1` (centres undefined), the INHIBITION is given as 16.6%.

Regarding `CCS(=O)(=O)NCCNC(C)(C)c1nc(C)cs1`, the INHIBITION was found to be -7.72%.

`CN(C)CC1CN(Cc2coc(-c3ccc(Cl)cc3)n2)CCO1` (centres undefined): the INHIBITION is 72.9%.

In the case of `Fc1ccc(C(CNc2ccncn2)N2CCCC2)cc1` (centres undefined), the INHIBITION is reported as 45%.

As for `Cc1c(C2=NS(=O)(=O)N(C)C(C(=O)Nc3ccc(Br)cc3)=C2)cnn1C`, the INHIBITION was 49.9%.

On to `CN([C@@H]1CCC[C@@H](n2ccnc2)[C@@H]1O)S(=O)(=O)c1cn(C)cn1`, for which the INHIBITION is listed as 13.7%.

As for `O=C(NC1CCN(c2cc(-n3ccnc3)ncn2)CC1)c1ccncc1`, the INHIBITION is 69.1%.

Consider `Cc1cccc(CN2CCCn3c(nnc3CN3CCCC3=O)C2)n1`, for which the INHIBITION is 24.8%.

As for `O=C(CCOc1ccccc1F)N1CCCC1Cn1cccn1` (centres undefined), the INHIBITION was 29.2%.
